Bioassay records from PubChem.
Shown are actives, neighbours in structure and some others; about 17% of the full set was active somewhere.
HT1080 IDH1KD tx: qHTS for induction of synthetic lethality in tumor cells producing 2HG: qHTS for the HT-1080-IDH1KD cell line; HT-1080 IDH1 knockdown viability, ATP luminescence, 48 h; Potency, µM (highest dose often 46.1 µM), most hits filed as cytotoxic; hit rate 2% among 360,000
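After a 2 h attachment period, IDH1KD HT-1080 cells took pin-transferred compound for 48 h at 37 °C; ATP-based luminescence after 10 min room-temperature reagent incubation reported viability.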
TDP1 cell noCPT: qHTS for Inhibitors of human tyrosyl-DNA phosphodiesterase 1 (TDP1): qHTS in cells in absence of CPT | DT40 Tdp1-/- hTDP1 cells, no CPT, ATP luminescence, 48 h | hit rate 15% among 420,000 | AID 686978, 2013 | Potency, µM (series often up to 46.2 µM), hits mostly inhibitors; also: nearly all actives have a fitted effect of over 55% in size
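Seeded 400 DT40-hTDP1 cells/well (vehicle DMSO, no 20 nM CPT); pinned compounds; ≥48 hr at 37 °C; CellTiter-Glo luminescence as viability measure.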
HT1080NT lethal: qHTS for induction of synthetic lethality in tumor cells producing 2HG: qHTS for the HT-1080-NT fibrosarcoma cell line. HT-1080-NT fibrosarcoma viability, CellTiter-Glo ATP luminescence, 48 h. hit rate 1.6% among 360,000. Potency, µM (titrated, usually from 46.1 µM), usual class: cytotoxic;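 also: NT is the 2HG producing partner of a matched IDH1 knockdown line; nearly all actives have a fitted effect of over 55% in size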
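Toxicity toward the 2HG-producing NT line was scored as %Activity, normalised to DMSO and no-cell wells, from CellTiter-Glo luminescence after 48 hours' treatment.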
TGFb SMAD3 inh: qHTS for Inhibitors of TGF-b; HepG2 CAGA-GFP TGF-b/SMAD3 reporter, GFP fluorescence, 18 h; TGF-beta stimulated, 500 pg/mL final; Potency, µM (highest dose often 46.1 µM), most hits filed as inhibitors; hit rate 1.2% among 410,000; also: nearly all actives have a fitted effect of over 65% in size
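HEPG2 CAGA-GFP reporter cells (1000/well, DMEM with 1% FBS) received compounds, then recombinant TGF-beta at 500 pg/mL final for 18 hours at 37 degrees C. Per-cell GFP summed per well was normalised to unstimulated and stimulated DMSO controls before curve fitting.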
HepG2 tox: qHTS for Inhibitors of TGF-b: Cytotox Counterscreen; Potency, µM (highest dose often 46.1 µM), actives largely listed as cytotoxic; hit rate 0.76% among 410,000; AID 588856, 2011; HepG2 CAGA-GFP viability, ATP luminescence, 18 h
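CellTiter-Glo luminescence gave cytotoxicity after 18 hours at 37 degrees C. The cells were HepG2 CAGA-GFP in 1% FBS DMEM, stimulated with 500 pg/mL TGF-beta after compound addition. %Activity was normalised to no-cell wells (complete cell-killing) and DMSO (no toxicity), and curves were fitted and classified.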
TDP1 cell CPT: qHTS for Inhibitors of human tyrosyl-DNA phosphodiesterase 1 (TDP1): qHTS in cells in presence of CPT | Potency, µM (highest dose often 46.2 µM), hits mostly inhibitors | chicken DT40 Tdp1-/-;hTDP1 cells + 20 nM CPT, ATP luminescence, 48 h | hit rate 12% among 420,000; also: nearly all actives have a fitted effect of over 55% in size
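Cell growth measured by CellTiter-Glo luminescence after a minimum 48 h, 37 C compound exposure with 20 nM CPT in Tdp1-knockout DT40 cells stably expressing hTDP1, seeded 400/well; qHTS titration format.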
Hits are given with their value; . = inactive; ? = inconclusive; / = not tested or not shown; ! = not active in a repeat. Calls follow the shape of the dose curve; as a rule, active = well fitted curve in the direction sought with a large enough effect; inconclusive = small, poorly fitted or top-dose-only effect, or another doubt; inactive = no such curve, though single readings can be large; an effect the other way counts as inactive or inconclusive.

SMILES | HT1080 IDH1KD tx | TDP1 cell noCPT | HT1080NT lethal | TGFb SMAD3 inh | HepG2 tox | TDP1 cell CPT
O=C(C1CCCCC1)N1CCC2CC1c1cc(-c3ccc4c(c3)OCO4)ccc12 (configuration not stated) | ? | 18.4µM | ? | ? | . | 18.4µM
CC1(C)CC(C(CC(=O)O)c2ccccc2)CCO1 (configuration not stated) | . | . | . | . | . | .
CCCCCCNC(=O)Cc1nc2nc(C)cc(C)n2n1 | . | . | . | . | . | .
CC(=O)Nc1ccc(NS(=O)(=O)c2ccc3c(c2)CCCN3C(C)=O)cc1 | / | . | / | . | . | .
O=C(Nc1cnns1)Oc1ccccc1 | . | . | . | . | . | .
O=C(c1ccc(Cl)c(S(=O)(=O)N2CCCC2)c1)N1CCN(c2ccc(F)cc2)CC1 | . | 13µM | . | . | . | ?
CCOC(=O)C1CCN(C(=O)Nc2cc(Cl)cc(Cl)c2)CC1 | . | ? | . | . | . | 18.4µM
Cc1cnn(CCC(=O)NNC(=S)Nc2ccc(F)cc2)c1 | . | . | . | . | . | .
COc1ccc(NC(=O)c2cc(S(=O)(=O)N3CCc4ccccc43)cn2C)cc1 | . | ? | . | . | . | 10.3µM
CCc1ccc(-c2csc(NC(=O)C3=NN(c4ccccc4)C(=O)CC3)n2)cc1 | ? | 26µM | ? | . | . | ?
C=CCOc1ccc(C2OC34CCCCC3C(C#N)(C#N)C2(C#N)C(=N)O4)cc1 (configuration not stated) | . | 6.5µM | . | . | . | 13µM
O=C(c1cc2cc(Cl)ccc2o1)N1CCCC1 | . | . | . | . | . | .
CCN1C(=O)C(CC(=O)Nc2ccc(F)cc2)N(Cc2ccc3c(c2)OCO3)C1=S (configuration not stated) | . | ? | ? | . | . | ?
COc1cc(OC)cc(-c2cc3nc(C)c(CCC(=O)NCc4ccc(Cl)cc4)c(C)n3n2)c1 | / | ? | / | ? | . | ?
Cc1ccc(C)c(NC(=O)C(C)N2C(=O)c3ccccc3C2=O)c1 (configuration not stated) | . | . | . | . | . | .
O=C1NN=C(c2ccccc2)C1Cc1ccccc1 (configuration not stated) | . | . | . | . | . | .
O=S1(=O)CCOCCCN1Cc1cccc(Cl)c1 | / | ? | / | . | . | .
COc1ccc(Br)cc1C=NNS(=O)(=O)c1ccc(C)cc1 | ? | 7.3µM | ? | ? | . | ?
COc1cccc(Cn2c(=O)c(CCc3ccccc3)nc3cnc(OC)nc32)c1 | / | 23µM | / | / | / | ?
CC(C)Cn1c(-c2cccs2)nc2nc3ccccc3nc21 | . | 14.6µM | . | . | . | 16.4µM
COc1ccc(S(=O)(=O)N2CCN(C(=O)CSC(=S)N3CCCC3)CC2)cc1 | . | ? | . | ? | 16µM | .
O=C(NC1CCCC1)C(c1cccnc1)N(Cc1ccccc1F)C(=O)c1csnn1 (configuration not stated) | . | . | . | . | . | .
CC(=O)c1ccc(N/N=C(/C(N)=O)C2=NC(C)(C)Cc3ccccc32)cc1 | . | 9.2µM | . | . | . | 12µM
O=C(NN1c2ccccc2CCc2ccccc21)c1ccccc1Br | . | ? | . | . | . | 21µM
CC(C)Cc1nc(NCCN2CCOCC2)c(C#N)c2c1COC(C)(C)C2 | . | 18µM | . | . | . | ?
SMILES | HT1080 IDH1KD tx | TDP1 cell noCPT | HT1080NT lethal | TGFb SMAD3 inh | HepG2 tox | TDP1 cell CPT
Cc1ccccc1Nc1c(-c2ccco2)nc2c(C)cccn12 | / | 21µM | / | . | . | 23µM
O=C1[C@H]2[C@@H](c3ccc(F)cc3)N3C(=O)N(c4cccc(Cl)c4)C(=O)[C@@]3(Cc3ccccc3)[C@H]2C(=O)N1C1CCCCC1 | . | ? | . | . | . | ?
Cc1nc(C)c(C(=O)Nc2ccc(Oc3ccccc3)cc2)o1 | . | 15µM | ? | . | . | ?
Cn1c(=O)c(-c2ccccc2)cc2ccccc21 | . | ? | . | . | . | .
CN(Cc1ccco1)Cc1ccc(O)c2ncccc12 | / | / | / | ? | . | /
Cn1cccc1C(=O)C(=O)Nc1ccccc1C(F)(F)F | . | . | ? | . | . | .
CC(C)c1ccc(OC(=O)c2cccc(S(=O)(=O)N3CCN(C)CC3)c2)cc1 | . | 18µM | . | . | . | ?
CCOc1ccccc1C(=O)Oc1c(S(=O)(=O)c2ccc(C)cc2)c(C)nn1-c1ccccc1 | / | 21µM | / | ? | . | 10µM
O=C(NNC(=O)c1ccccc1OCc1ccccc1)c1ccccc1F | . | . | . | . | . | .
Cc1c(C(=O)N(Cc2ccccc2)C2CCS(=O)(=O)C2)oc2ccccc12 (configuration not stated) | . | 20.6µM | . | . | . | ?
O/N=C(/CI)c1ccc2ccccc2c1 | / | ? | / | . | . | ?
COc1cc2sc3cc(NCc4ccc5c(c4)OCO5)ccc3c(=O)c2cc1OC | . | 16.4µM | . | . | . | ?
c1ccc(-c2cc(-c3ccccc3)c3c(n2)-c2ccccc2OC3)cc1 | / | ? | / | . | . | .
CN1C(=O)C(N=Nc2ccc([N+](=O)[O-])cc2)SC1=S (configuration not stated) | ? | 6.5µM | ? | ? | . | 7.3µM
CCCc1nc2c(C)cc(Br)cn2c1Cc1ccc(C)cc1 | . | ? | . | ? | . | ?
O=C(CN1C(=O)COc2ccc(Cl)cc21)Nc1ccc(F)cc1 | / | ? | / | . | . | ?
COc1ccc(C(c2nnnn2C2CCCC2)N2CCC(C)CC2)cc1 (configuration not stated) | . | 23.1µM | . | . | . | ?
Cc1cccc(OCC(=O)Nc2ccc(N3CCCC3)cc2)c1C | . | ? | . | . | . | .
O=S1(=O)CCOCCCN1Cc1ccccc1Br | . | . | . | . | . | 29µM!
